This note sets out measurements from paper PMC5540273 (PLoS ONE, 2017).

Molecules are shown by their SMILES.

Test systems include TYRO3; ULK1; ULK2; ULK3; VRK2; WEE1; WEE2; WNK1; WNK2; WNK3; WNK4.
Conditions in all cases: concentration: 1 μM, replicates: in singlicate; n = 1
The test system of assay [1] is TYK2(JH2domain-pseudokinase).
The test system of another assay is T1, VEGFR2.
T1 construct: gene KDR

The next assay deals with T2, VPS34.
T2 construct: gene PIK3C3

The next assay concerns T3, YANK1.
T3 construct: gene STK32A

In another assay the test system is T4, YANK2.
T4 construct: gene STK32B

A further assay deals with T5, YANK3.
T5 construct: gene STK32C

In the next assay the test system is T6, YES.
T6 construct: gene YES1

The test system of the next assay is T7, YSK1.
T7 construct: gene STK25

Another assay concerns T8, YSK4.
T8 construct: gene MAP3K19
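Further: KINOMEscan kinase panel screen.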

In the case of `COc1ccc(C)c(Nc2ccnc(Nc3ccc(-c4cnc[nH]4)cc3)n2)c1.Cl` [GW784041], the “%Inh” value in [1] was found to be 0%; with TYRO3, 44%; in the assay on ULK1, 0%; in the assay with ULK2 it was 0%; in the assay on ULK3 it was 6%; in the assay with VEGFR2 it was 0%. In addition, the “%Inh” value is 54% in the assay on VPS34; 0% with VRK2; 0% in the assay with WEE1; 8% in the assay on WEE2; 0% in the assay on WNK1; 0% in the assay with WNK2. The “%Inh” value in the assay with WNK3 is recorded as 0%; in the assay with WNK4 it was 0%; in the assay with YANK1, 0%; in the assay with YANK2, 0%; in the assay on YANK3, 0%; with YES, 29%. Besides, the “%Inh” value is on record as 0% in the assay on YSK1 and 7% in the assay with YSK4.
As to `O=C(Nc1c(F)cccc1F)c1cc(C(=O)c2ccccc2F)c[nH]1` [GSK1326180], the “%Inh” value in [1] came to 0%; in the assay with TYRO3 it was 0%; in the assay with ULK1, 15%; in the assay on ULK2, 0%; in the assay with ULK3, 2%; in the assay on VEGFR2, 0%. Besides, the “%Inh” value in the assay on VPS34 came to 5%; in the assay with VRK2, 0%; with WEE1, 2%; with WEE2, 6%; in the assay on WNK1, 8%; in the assay with WNK2 it was 0%. The “%Inh” value in the assay with WNK3 worked out at 0%; in the assay with WNK4, 0%; in the assay on YANK1, 1%; in the assay with YANK2, 0%; in the assay on YANK3 it was 0%; with YES it was 0%. For the same molecule, the figures for the “%Inh” value with YSK1 and in the assay on YSK4 were 10% and 0%, respectively.
Regarding `CCn1cnc2c(NCc3ccccc3)ncnc21` [SKF-96418], the “%Inh” value in [1] was found to be 30%; in the assay on TYRO3, 0%; in the assay on ULK1, 0%; with ULK2 it was 38%; in the assay on ULK3, 0%; with VEGFR2, 0%. The “%Inh” value was 33% in the assay with VPS34; 16% in the assay on VRK2; 0% in the assay with WEE1; 0% in the assay with WEE2; 12% in the assay with WNK1; 0% in the assay with WNK2. For the same molecule, the “%Inh” value with WNK3 is given as 43%; in the assay with WNK4, 16%; in the assay with YANK1, 0%; in the assay with YANK2, 19%; in the assay on YANK3, 0%; with YES, 0%. The “%Inh” value in the assay with YSK1 amounted to 0%; in the assay with YSK4 it was 10%.
`Fc1cc(Cl)ccc1Nc1ccnc2cc(-c3ccc(CN4CCSCC4)o3)ccc12` [GW560106]: the “%Inh” value in assay [1] came out at 52%; with TYRO3 it was 61%; in the assay on ULK1 it was 0%; in the assay on ULK2, 0%; in the assay with ULK3 it was 15%; with VEGFR2, 65%. Also, the “%Inh” value in the assay with VPS34 was found to be 0%; in the assay with VRK2 it was 29%; in the assay with WEE1, 0%; in the assay on WEE2, 2%; in the assay with WNK1, 1%; in the assay on WNK2 it was 0%. In addition, the “%Inh” value in the assay on WNK3 worked out at 35%; with WNK4 it was 14%; in the assay with YANK1 it was 7%; in the assay with YANK2, 24%; with YANK3 it was 1%; in the assay on YES, 79%. For the same molecule, the figures for the “%Inh” value in the assay with YSK1 and with YSK4 were 19% and 66%, respectively.
Consider `Cc1cccc(Nc2nc(N[C@H]3CCCC[C@H]3N)ncc2C(N)=O)c1.Cl` [GSK986310], for which the “%Inh” value in assay [1] was determined as 19%; with TYRO3 it was 21%; in the assay on ULK1, 72%; in the assay with ULK2 it was 80%; in the assay on ULK3, 43%; in the assay on VEGFR2, 0%. The “%Inh” value in the assay with VPS34 was 56%; in the assay on VRK2 it was 0%; in the assay on WEE1, 41%; in the assay on WEE2 it was 8%; in the assay with WNK1, 9%; with WNK2, 30%. Moreover, the “%Inh” value was 32% with WNK3; 0% with WNK4; 50% in the assay with YANK1; 46% with YANK2; 51% in the assay with YANK3; 44% in the assay on YES. In addition, the “%Inh” value in the assay with YSK1 is given as 54%; in the assay on YSK4, 82%.
In the case of `Cl.Cl.NC(CNC(=O)c1cc(Br)c(-c2ccnc3[nH]ccc23)s1)c1ccccc1` (stereo not drawn) [GSK1322949], the “%Inh” value is recorded as 38% in assay [1]; 0% in the assay with TYRO3; 49% in the assay on ULK1; 0% in the assay with ULK2; 8% with ULK3; 30% with VEGFR2. For the same molecule, the “%Inh” value in the assay with VPS34 was found to be 59%; in the assay with VRK2, 67%; in the assay with WEE1 it was 18%; with WEE2, 0%; in the assay with WNK1, 1%; with WNK2 it was 0%. For the same molecule, the “%Inh” value was 24% with WNK3; 20% in the assay with WNK4; 22% with YANK1; 0% with YANK2; 0% with YANK3; 2% with YES. Also, the “%Inh” value in the assay with YSK1 is reported as 28%; with YSK4 it was 94.8%.
With `O=C1NC(=O)C(c2ccccc2Cl)=C1Nc1cccc(Cl)c1` [SB-342409], the “%Inh” value in [1] was 29%; in the assay on TYRO3, 0%; with ULK1, 36%; with ULK2, 0%; in the assay on ULK3, 24%; in the assay with VEGFR2, 0%. The “%Inh” value in the assay with VPS34 came out at 0%; in the assay with VRK2, 12%; with WEE1, 0%; in the assay on WEE2 it was 6%; in the assay on WNK1, 14%; in the assay with WNK2, 8%. The “%Inh” value in the assay with WNK3 worked out at 0%; in the assay on WNK4, 1%; with YANK1, 0%; in the assay with YANK2 it was 0%; with YANK3 it was 100%; with YES it was 17%. The “%Inh” value in the assay with YSK1 was 15%; in the assay on YSK4 it was 40%.
Consider `COc1cc(Nc2nccc(N3CCC(NS(=O)(=O)c4ccc(NC(C)=O)cc4)CC3)n2)cc(OC)c1OC` [GSK1379825], for which the “%Inh” value amounted to 84% in assay [1]; 76% in the assay on TYRO3; 21% with ULK1; 11% in the assay with ULK2; 97.4% in the assay on ULK3; 0% in the assay with VEGFR2. In addition, the “%Inh” value came to 34% in the assay on VPS34; 0% in the assay with VRK2; 75% with WEE1; 0% with WEE2; 0% in the assay with WNK1; 16% in the assay on WNK2. For the same molecule, the “%Inh” value with WNK3 is 25%; with WNK4, 23%; with YANK1 it was 2%; in the assay on YANK2, 7%; in the assay with YANK3, 0%; in the assay with YES, 39%. The results for the “%Inh” value with YSK1 and in the assay with YSK4 were 16% and 32%, respectively.
Turning to `Nc1ncnc2scc(-c3ccc(NC(=O)Cc4cc(F)ccc4F)cc3)c12.O=C(O)C(F)(F)F` [SB-731254-M], the “%Inh” value worked out at 0% in assay [1]; 0% in the assay on TYRO3; 11% with ULK1; 1% with ULK2; 34% with ULK3; 80% in the assay on VEGFR2. Also, the “%Inh” value with VPS34, in the assay with VRK2, in the assay with WEE1, in the assay with WEE2, in the assay on WNK1 and in the assay on WNK2 was 0% in each case. The “%Inh” value was 0% in the assay with WNK3; 25% in the assay on WNK4; 89% with YANK1; 90.1% with YANK2; 28% in the assay with YANK3; 29% with YES. In addition, the “%Inh” value stood at 0% in the assay with YSK1 and 97.8% in the assay on YSK4.
